Data as given in PubChem BioAssay (NCATS).
Where “and” joins values, the source holds several entries; their conditions need not be identical. Equal values may be shown once. Records with an inconclusive call do not appear. A call without a number means that no potency is given here. Calls of active or inactive are those of the source. Unless noted, the call rests on the fitted dose curve; in most records, active means well fitted curve in the direction sought with a large enough effect; inconclusive means small, poorly fitted or top-dose-only effect, or another doubt; inactive means no such curve, though single readings can be large; an effect the other way counts as inactive or inconclusive.

Experiments:
[1] = Cell Viability - BJ (AID 421; calls by dose curve;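 further: potency means the concentration at half of the fitted maximal effect; cells exposed to compound for 40 hours at 37 °C before readout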); conditions: BJ fibroblast viability, qHTS
Method in brief: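 Cytotoxicity as drop in intracellular ATP (CellTiter-Glo, 20 min RT) after 40 hr compound exposure of BJ fibroblasts at 37 °C. Titrations scaled between DMSO and 100 uM tamoxifen, Hill-fitted for AC50.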

[2] = Cell Viability - HepG2 (AID 433; calls by dose curve;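 further: potency means the concentration at half of the fitted maximal effect; potency for ATP loss meaning cytotoxicity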); conditions: qHTS
Method in brief: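 HepG2 cells, 1500 per well, treated 40 hr at 37 °C in complete medium; viability from intracellular ATP by CellTiter-Glo luminescence. Normalized to DMSO and 100 uM tamoxifen; AC50 from Hill fit of qHTS concentration-response.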

[3] = Cell Viability - HUV-EC-C (AID 542); conditions: HUV-EC-C endothelial cell viability, qHTS; series mostly up to 92.2 µM; further: nearly all actives have a fitted effect of over 35% in size
Method in brief: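 Cells were seeded at 1000 per well and incubated 5 hr at 37 °C before compound addition. After 40 hr at 37 °C, CellTiter-Glo reagent was added for 20 min and luminescence read. AC50 values came from Hill-equation modelling.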

[4] = Cell Viability - Renal Proximal Tubule (AID 545); conditions: renal proximal tubule cells viability, primary cells of rat origin; activity change, negative = cytotoxicity: at 91.7 µM (top of the series); further: nearly all actives have a fitted effect of over 40% in size
Method in brief: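 Rat renal proximal tubule primary cells, 1000/well, exposed to compounds for 40 hr at 37 °C in complete medium; cellular ATP read by CellTiter-Glo luminescence. AC50 from concentration-response fitted with standard Hill equation.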

[5] = Cell Viability - Mesenchymal (AID 546); conditions: mesenchymal cells viability, qHTS; activity change, negative = cytotoxicity: at 91.7 µM (top of the series);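 further: cells exposed to compound for 40 hours before reading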
Method in brief: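 In this qHTS cytotoxicity format, glomerulus-derived human mesenchymal kidney cells received compound for 40 hr, then luciferase-based ATP quantitation. Concentration-response data were fitted with the Hill equation.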

[6] = MultiTox-Fluor Cytotoxicity Assay - LYMP1-003 - Dead Cells (AID 961); conditions: LYMP1-003 lymphoblastoid cells, dead-cell protease fluorescence; series mostly up to 92.2 µM; further: nearly all actives have a fitted effect of over 70% in size
Method in brief: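 Dead-cell protease release, detected as bis-AAF-R110 fluorescence at 485/520 nm, was measured in LYMP1-003 cells after 16 h compound treatment at 37 C. AC50 values came from Hill-modeled qHTS curves normalized to DMSO (0%) and 15 uM tetraoctylammonium bromide (100%).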

[7] = Cell Viability - LYMP2-003 (AID 965); conditions: LYMP2-003 lymphoblastoid cell viability; series mostly up to 92.2 µM;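 further: cells exposed to compounds for 24 h before reading; nearly all actives have a fitted effect of over 50% in size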
Method in brief: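 Human lymphoblastoid LYMP2-003 cells, 2500/well, exposed to compounds for 24 h at 37 C in complete medium. Viability read as intracellular ATP by CellTiter-Glo luminescence; AC50 from Hill-equation fits of qHTS concentration-response data.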

[8] = Cell Viability - LYMP2-011 (AID 969); conditions: LYMP2-011 lymphoblastoid cells viability; series mostly up to 92.2 µM; further: nearly all actives have a fitted effect of over 60% in size
Method in brief: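 In this qHTS cytotoxicity format, compounds are tested across concentrations on human lymphoblastoid cells in complete medium for 24 hours at 37 C. Viability is taken as cellular ATP measured by luciferase luminescence.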

[9] = Cell Viability - LYMP2-013 (AID 970); conditions: LYMP2-013 lymphoblastoid cells viability; series mostly up to 92.2 µM; further: nearly all actives have a fitted effect of over 55% in size
Method in brief: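 Cytotoxicity is scored as a concentration-dependent drop in intracellular ATP in human lymphoblastoid cells after 24 hr compound exposure at 37 C. ATP is quantified by luciferase luminescence, and AC50 values come from Hill-equation modeling.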

[10] = Cell Viability - LYMP2-023 (AID 975); conditions: LYMP2-023 lymphoblastoid cell viability; series mostly up to 92.2 µM; further: nearly all actives have a fitted effect of over 55% in size
Method in brief: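 Steps: seed 2500 human lymphoblastoid cells per well, incubate 5 hr at 37 C, add compound for 24 hr at 37 C, add CellTiter-Glo, hold 30 min at room temperature, read luminescence. AC50 derived by Hill modelling.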

[11] = Cell Viability - LYMP2-025 (AID 976); conditions: LYMP2-025 lymphoblastoid cell viability; series mostly up to 92.2 µM
Method in brief: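 Acute cytotoxicity is scored as a concentration-dependent fall in intracellular ATP, measured by luciferase luminescence, in human lymphoblastoid LYMP2-025 cells exposed to compound for 24 hours at 37 C. AC50 values come from standard Hill fits.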

[12] = Cell Viability - LYMP2-002 (AID 977); conditions: LYMP2-002 lymphoblastoid cell viability, qHTS; series mostly up to 92.2 µM;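 further: compound exposure lasted 24 h at 37 °C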
Method in brief: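 In this qHTS viability screen, 2500 human lymphoblastoid cells per well receive compound for 24 hr at 37 C, and luciferase-based ATP luminescence gives the viability signal. Tetraoctylammonium bromide serves as positive control.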

[13] = Cell Viability - LYMP2-008 (AID 980); conditions: LYMP2-008 lymphoblastoid cell viability, qHTS; series mostly up to 92.2 µM; further: nearly all actives have a fitted effect of over 60% in size
Method in brief: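 Cells seeded at 2500/well and rested 5 hr at 37 C; compounds added over a concentration range and incubated 24 hr at 37 C; CellTiter-Glo added, 30 min at room temperature; luminescence read and AC50 fitted with Hill model.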

[14] = Cell Viability - LYMP2-014 (AID 983); conditions: LYMP2-014 lymphoblastoid cells, viability qHTS; series mostly up to 92.2 µM; further: nearly all actives have a fitted effect of over 50% in size
Method in brief: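 Cells are plated at 2500/well and left 5 hr at 37 C. Compounds are added across a concentration range and incubated 24 hr at 37 C in complete medium. CellTiter-Glo is added, and luminescence is read after 30 min at room temperature.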

[15] = Cell Viability - LYMP2-016 (AID 984); conditions: LYMP2-016 lymphoblastoid cell viability, qHTS; series mostly up to 92.2 µM; further: nearly all actives have a fitted effect of over 55% in size
Method in brief: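 Human lymphoblastoid LYMP2-016 cells, 2500 per well, treated with compounds for 24 h at 37 C. Viability read as intracellular ATP by CellTiter-Glo luminescence after 30 min at room temperature; AC50 from Hill fits of concentration-response.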

[16] = Cell Viability - LYMP2-026 (AID 989); conditions: LYMP2-026 lymphoblastoid cell viability, qHTS; series mostly up to 92.2 µM; further: nearly all actives have a fitted effect of over 50% in size
Method in brief: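 Cells are seeded at 2500 per well and held 5 hr at 37 C. Compounds are added in concentration series for 24 hr, then CellTiter-Glo reagent is applied and luminescence read.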

[17] = Cell Viability - LYMP1-002 - Assay at 40 hr (AID 994); conditions: LYMP1-002 lymphoblastoid cell viability; series mostly up to 92.2 µM; further: nearly all actives have a fitted effect of over 60% in size
Method in brief: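 Cells are plated at 2500 per well and rested 5 hr at 37 C. Compounds are added and incubated 40 hr at 37 C. CellTiter-Glo reagent is added for 30 min at room temperature before luminescence is read.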

[18] = qHTS assay for small molecule antagonists of retinoid X receptor alpha signaling (AID 588546; active means well fitted inhibition curve with a large enough effect in the signal ratio, with a control signal flat, not every such curve was filed as active; the % refers to the signal ratio;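 further: cells stimulated with 9-cis-retinoic acid as agonist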); conditions: HEK293T RXRa-UAS-bla, beta-lactamase ratio, antagonist mode; measured here: W530 green channel, cytotoxicity proxy
Method in brief: (§1)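 Beta-lactamase reporter inhibition, read as CCF4 fluorescence ratio (ex 405, em 460/530 nm) after 2 h at RT. HEK293T UAS-bla cells, 2500/well, were stimulated with 9-cis-RA at 500 or 100 nM final alongside test compound for 18 h at 37 C.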

[19] = molecular target: Retinoic acid receptor RXR-alpha (Homo sapiens) (UniProt P19793); assay: as above; conditions: HEK293T RXRa-UAS-bla, beta-lactamase ratio, antagonist mode
Retinoic acid receptor RXR-alpha (Homo sapiens), sequence (P19793 whole entry, looked up): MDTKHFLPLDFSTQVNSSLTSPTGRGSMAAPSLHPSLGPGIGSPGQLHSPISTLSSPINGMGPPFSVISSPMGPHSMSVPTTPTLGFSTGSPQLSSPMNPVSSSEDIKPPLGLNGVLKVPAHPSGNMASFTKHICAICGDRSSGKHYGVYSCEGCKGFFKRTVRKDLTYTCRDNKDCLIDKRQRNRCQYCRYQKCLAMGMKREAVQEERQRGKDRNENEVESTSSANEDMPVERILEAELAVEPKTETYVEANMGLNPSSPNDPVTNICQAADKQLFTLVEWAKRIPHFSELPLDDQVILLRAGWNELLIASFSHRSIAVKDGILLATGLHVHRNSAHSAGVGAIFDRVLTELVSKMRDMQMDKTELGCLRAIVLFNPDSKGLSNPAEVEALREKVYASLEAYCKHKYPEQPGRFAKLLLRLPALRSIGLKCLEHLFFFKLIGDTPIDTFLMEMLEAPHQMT
Method in brief: as §1

[20] = qHTS assay for environmental chemicals that activate the Aryl hydrocarbon Receptor (AhR) signaling pathway (AID 651777); conditions: 1A2-DRE human hepatoma cells, luciferase, 24 h; activation: stronger effect = higher value; further: nearly all actives have a fitted effect of over 15% in size
Method in brief: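 Quantitative HTS in stably transfected human liver-derived cells whose luciferase gene sits downstream of the CYP1A2 promoter and dioxin response element. After 24 hr exposure at 37 C, One-Glo luminescence was measured.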

SMILES	Potency [1]	Potency [2]	Potency [3]	Potency [4]	Potency [5]	Potency [6]	Potency [7]	Potency [8]	Potency [9]	Potency [10]	Potency [11]	Potency [12]	Potency [13]	Potency [14]	Potency [15]	Potency [16]	Potency [17]	max response [18]	max response [19]	activation [20]
Cc1ccc2ccc3cccc4ccc1c2c34	> 92 µM (inactive)	> 92 µM (inactive)	inactive	inactive	inactive	inactive	inactive	inactive	inactive	inactive	inactive	inactive	inactive	inactive	inactive	inactive	inactive	-6.82%	-1.11% (inactive)	5.12% (inactive)
Oc1c(Cl)cc(Cl)c(Cl)c1Cl	> 92 µM (inactive)	> 92 µM (inactive)	inactive	inactive	inactive	inactive	inactive	inactive	inactive	inactive	inactive	inactive	inactive	inactive	inactive	inactive	inactive	-1.63% and -16.2%	4.04% (inactive) and 5.02% (inactive)	-0.427% (inactive)
NC(=O)c1ccc([N+](=O)[O-])cc1	> 92 µM (inactive)	> 92 µM (inactive)	inactive	inactive	inactive	inactive	inactive	inactive	inactive	inactive	inactive	inactive	inactive	inactive	inactive	inactive	inactive	-6.07%	-5.31% (inactive)	-1.24% (inactive)
C/C(Cl)=C/CCl	> 92 µM (inactive)	> 92 µM (inactive)	inactive	inactive	inactive	inactive	inactive	inactive	inactive	inactive	inactive	inactive	inactive	inactive	inactive	inactive	inactive	-2.04%	6.91% (inactive)	0.708% (inactive)
Oc1ccc2c(c1)OCO2	> 92 µM (inactive)	> 92 µM (inactive)	inactive	inactive	inactive	inactive	inactive	inactive	inactive	inactive	inactive	inactive	inactive	inactive	inactive	inactive	inactive	5.56%	10.9% (inactive)	-0.0594% (inactive)
CC(=O)OC1CC(C)OC(C)O1 (centres undefined)	> 92 µM (inactive)	> 92 µM (inactive)	inactive	inactive	inactive	inactive	inactive	inactive	inactive	inactive	inactive	inactive	inactive	inactive	inactive	inactive	inactive	1.48% and -10.6%	6% (inactive) and 5.73% (inactive)	-3.53% (inactive) and 1.99% (inactive)
C=Cc1cccc(C)c1	> 92 µM (inactive)	> 92 µM (inactive)	inactive	inactive	inactive	inactive	inactive	inactive	inactive	inactive	inactive	inactive	inactive	inactive	inactive	inactive	inactive	-7.34%	-5.75% (inactive)	-0.0469% (inactive)
CCCCOC(=O)COc1ccc(Cl)cc1Cl	> 92 µM (inactive)	> 92 µM (inactive)	inactive	inactive	inactive	inactive	inactive	inactive	inactive	inactive	inactive	inactive	inactive	inactive	inactive	inactive	inactive	-10.2% and -6.39%	5.43% (inactive) and -12.7% (inactive)	–
O=[N+]([O-])c1ccc(F)cc1F	> 92 µM (inactive)	> 92 µM (inactive)	inactive	inactive	inactive	inactive	inactive	inactive	inactive	inactive	inactive	inactive	inactive	inactive	inactive	inactive	inactive	-4.17%	10.7% (inactive)	0.688% (inactive)
CCCC(=O)OC(=O)CCC	> 92 µM (inactive)	> 92 µM (inactive)	inactive	inactive	inactive	inactive	inactive	inactive	inactive	inactive	inactive	inactive	inactive	inactive	inactive	inactive	inactive	-8.03% and -4.72%	2.23% (inactive) and 15.8% (inactive)	0.206% (inactive) and -0.322% (inactive)
CC(=O)OCc1ccc2c(c1)OCO2	> 92 µM (inactive)	> 92 µM (inactive)	inactive	inactive	inactive	inactive	inactive	inactive	inactive	inactive	inactive	inactive	inactive	inactive	inactive	inactive	inactive	8.84%	24.9% (inactive)	1.36% (inactive)
CCC(Cl)CC(Cl)C(Cl)C(Cl)C(Cl)C(C)Cl (centres undefined)	> 92 µM (inactive)	> 92 µM (inactive)	inactive	inactive	inactive	inactive	inactive	inactive	inactive	inactive	inactive	inactive	inactive	inactive	inactive	inactive	inactive	7.22%	-1.06% (inactive)	-0.274% (inactive)
